PubChem BioAssay AID686979 (National Center for Advancing Translational Sciences (NCATS), 2013)
Out of some 420,000 compounds screened, about 50,000 (12%) were called active. Another 26% or so got no clear call; they are omitted. Calls follow the shape of the dose curve; as a rule, active = well fitted inhibition curve with a large enough effect; inconclusive = small, poorly fitted or top-dose-only effect; inactive = flat fitted curve, though single readings scatter. The entries come from a sample that favours actives as a whole.

test: qHTS for Inhibitors of human tyrosyl-DNA phosphodiesterase 1 (TDP1): qHTS in cells in presence of CPT; settings: chicken DT40 Tdp1-/-;hTDP1 cells + 20 nM CPT, ATP luminescence, 48 h; series mostly up to 46.2 µM; activity change, negative = growth inhibition: at the top concentration; also: nearly all actives have a fitted effect of over 55% in size
Summary of the method: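 Chicken DT40 Tdp1-/- cells complemented with human TDP1, 400 cells/well, exposed to compounds plus 20 nM camptothecin for at least 48 h at 37 C; viability read as ATP content by CellTiter-Glo luminescence.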
% is scaled to controls: 0 for no effect and ±100 for the full control effect; potency is read from the fitted curve at half-maximal effect.

| SMILES | activity change, negative = growth inhibition | Potency |
| --- | --- | --- |
| CCc1cc2cc(OC)ccc2nc1SCC(=O)Nc1cc(OC)c(OC)cc1C(=O)O | -17.5% (inactive) |  |
| Cc1ccsc1C1C(C#N)=C(N)OC2=C1C(=O)CC(C)(C)C2 (centres undefined) | 4.55% (inactive) |  |
| CC(C)c1cccc(C(C)C)c1Nc1cn[nH]c1 |  | 14.6 µM (active) |
| Cn1nc(-c2ccccc2)c(CO)c1Sc1ccccc1 | 2.38% (inactive) |  |
| Cc1cc(C)c(CN2CCN(C(=O)Cn3ccc(NC(=O)OCc4ccccc4)nc3=O)CC2)c(C)c1 |  | 5.17 µM (active) |
| COC(=O)c1ccc(Cn2c(SCC(=O)N(C)c3ccccc3)nc3ccccc32)cc1 |  | 20.6 µM (active) |
| COc1ccc(OCc2cccc(C(=O)N3CCCC3)c2)cc1 | -16.4% (inactive) |  |
| Cc1ccccc1NC(=O)N1CCCC1C(=O)NCc1ccccc1 (centres undefined) | -11.8% (inactive) |  |
| CCOC(=O)CSc1nc2c(sc(=S)n2CCc2ccccc2)c(=O)n1Cc1ccco1 |  | 20.6 µM (active) |
| C/C(=N\NC(=O)c1nc(C)cc(C)n1)c1ccccc1 | 10.9% (inactive) |  |
| O=C(O)CSc1nnc(-c2ccc3c(c2)OCO3)n1-c1ccccc1 | 0.195% (inactive) |  |
| CCN(CC)S(=O)(=O)c1ccc2nc(COC(=O)c3n[nH]c4ccccc34)[nH]c2c1 | -5.88% (inactive) |  |
| Cc1noc(C)c1S(=O)(=O)N(C)C[C@H]1Oc2ccc(NC(=O)C3CCCCC3)cc2C(=O)N([C@H](C)CO)C[C@@H]1C | -22% (inactive) |  |
| COCCn1c(SC(C)C(=O)NC2CC2)nnc1-c1cccc(C)c1 (centres undefined) | -11.5% (inactive) |  |
| CS(=O)(=O)N1CCN(c2cccc(Cl)n2)CC1 | 8.45% (inactive) |  |
| O=C(NCc1ccccc1)C1c2ccccc2OCC(=O)N1C1CC1 (centres undefined) | -1.85% (inactive) |  |
| COCCNC(=O)CSc1nc(N)c(NC(=O)c2ccco2)c(=O)[nH]1 | 3.53% (inactive) |  |
| CCN1C(=O)/C(=C\N2CCN(c3cccc(Cl)c3)CC2)SC1=S | -25.7% (inactive) |  |
| CC(NC(=O)Nc1ccc2c(c1)OCO2)c1ccncc1 (centres undefined) | 12.1% (inactive) |  |
| CCc1ccc(C2CC(=O)c3c([nH]c(C(=O)OCc4ccc(C)cc4)c3C)C2)cc1 (centres undefined) |  | 6.51 µM (active) |
| COC(=O)COc1ccc2c(c1C)O/C(=C\c1ccco1)C2=O | -7.39% (inactive) |  |
| Nc1ccc(/C=C/c2ccnc3ccccc23)c([N+](=O)[O-])c1 |  | 11.2 µM (active) |
| Cc1coc(C)c1C(=O)CC1(O)C(=O)N(C)c2ccc(Cl)cc21 (centres undefined) | 3.38% (inactive) |  |
| COc1ccccc1C(=O)NCc1nnc(SC(C)C(=O)Nc2nccs2)n1C (centres undefined) | -3.89% (inactive) |  |
| CCc1ccc(C(=O)NC(=S)Nc2ccccc2N2CCOCC2)cc1 | -29.2% (inactive) |  |

| SMILES | activity change, negative = growth inhibition | Potency |
| --- | --- | --- |
| O=C1NCCn2nc3ccccc3c21 | -1.79% (inactive) |  |
| CCOc1ccc2[nH]c(=S)sc2c1 |  | 18.4 µM (active) |
| CCN(CC)Cc1c(C(=O)N/N=C/c2cccc(OCc3ccc(F)cc3)c2)nnn1-c1nonc1N | -7.48% (inactive) |  |
| CN(C)c1nc(NN)nc(Nc2ccc(F)cc2)n1 | -9.38% (inactive) |  |
| C/C(Cc1ccccc1)=N\NC(=O)CNC(=O)c1ccccc1Cl | -4.25% (inactive) |  |
| Cc1ccccc1Nc1nnc(C)c(=O)[nH]1 | -4.01% (inactive) |  |
| CCOC(=O)c1c(SCC(=O)Nc2cccc(C)c2C)nc(=O)[nH]c1C | -25.5% (inactive) |  |
| CC(=O)Nc1ccc(NS(=O)(=O)c2ccc3c(c2)NC(=O)CC(=O)N3)cc1 | 4.03% (inactive) |  |
| CSCCC(Nc1ccc(S(=O)(=O)N2CCOCC2)cc1[N+](=O)[O-])C(=O)OCC(=O)N(C(C)C)C(C)C (centres undefined) | -16.1% (inactive) |  |
| CCOC(=O)C1=C(CN2CCc3ccccc32)NC(=O)NC1c1cc(C)ccc1C (centres undefined) |  | 17.8 µM (active) |
| Cn1c(SCC(=O)Nc2nccs2)nnc1-c1cccnc1 | -11.3% (inactive) |  |
| COC(=O)c1c(C(=O)OC)c2n(c1C)CCS2 | 9.43% (inactive) |  |
| CCN(c1ccccc1)S(=O)(=O)c1ccc(NC(=O)C(C)(C)C)cc1 | -28.5% (inactive) |  |
| Cc1ccc(N(C(=O)c2ccc(CN3CCOCC3)o2)C(C(=O)NCCC(C)C)c2cccs2)c(C)c1 (centres undefined) | 11.6% (inactive) |  |
| COc1ccc2oc(=O)c(C(=O)N3CCN(c4ccccc4F)CC3)cc2c1 | -26.6% (inactive) |  |
| Cc1ccccc1C(=O)NC(=S)Nc1ccc(N2CCN(C(=O)c3ccccc3)CC2)cc1 |  | 10.3 µM (active) |
| O=C1NC(=O)C(c2ccc(Cl)cc2)N1 (centres undefined) | -9.04% (inactive) |  |
| CCCCN1C(N)=NC[C@@H]1CC1CCCCC1 |  | 23.1 µM (active) |
| O=C(Nc1ccc(OC(F)(F)F)cc1)c1cc2c(=O)n3ccccc3nc2s1 | -20.7% (inactive) |  |
| O=C(c1cccs1)N(C(=O)c1cccs1)c1ccccn1 | 2.25% (inactive) |  |
| O=C(COc1ccccc1F)Nc1nc(-c2ccccn2)cs1 |  | 5.17 µM (active) |
| O=C(COc1ccc2c(c1)CCC2)N1CCN(c2ccc(F)cc2)CC1 | 10.3% (inactive) |  |
| CC(Oc1ccc(F)cc1)C(=O)N1CCN(c2ncccn2)CC1 (centres undefined) | -7.25% (inactive) |  |
| CCC(C)N1C(=O)S/C(=C/c2ccc(Sc3nc4ccccc4[nH]3)o2)C1=O (centres undefined) |  | 14.6 µM (active) |
| COc1ccc(Cl)cc1NC(=O)CCC(=O)c1ccc(C)cc1 | -25.1% (inactive) |  |

| SMILES | activity change, negative = growth inhibition | Potency |
| --- | --- | --- |
| CCS(=O)(=O)c1ccc(-c2cccc(NC(=O)c3ccc(Br)o3)c2)nn1 | 3.85% (inactive) |  |
| Cc1ccc(S(=O)(=O)N2CCC(=O)N([C@H](COCc3ccccc3)C(C)C)CC2)cc1 | -24.5% (inactive) |  |
| CCC1C(=O)NCCN1C(=O)c1ccc2nc(Cc3ccc(OC)cc3)oc2c1 (centres undefined) | -10.2% (inactive) |  |
| Cc1cc(C(=O)N2CCCC2(C)C(=O)O)c(C)o1 (centres undefined) | -14.8% (inactive) |  |
| CN(CCC(=O)Nc1cc(S(=O)(=O)N(C)C)ccc1Cl)CC(=O)Nc1ccc(F)cc1 | 5.34% (inactive) |  |
| Cc1ccc(N2CC(C(=O)Nc3cc(Cl)ccc3-n3cncn3)CC2=O)cc1 (centres undefined) | -11.7% (inactive) |  |
| COc1ccc(/C=C2\NC(=O)[C@@H]3Cc4ccccc4CN3C2=O)cc1 | -14.1% [at 9.04 µM] (inactive) |  |
| O=C(c1cccc([N+](=O)[O-])c1)N1CCN(C(=O)c2ccco2)CC1 | 3.27% (inactive) |  |
| CN(C)C(=O)Cn1c(=O)n(S(=O)(=O)c2ccccc2)c2ccccc21 | 33.8% (inactive) |  |
| NS(=O)(=O)c1ccc(CCNS(=O)(=O)c2cccc3cccnc23)cc1 | 9.19% (inactive) |  |
| CC1=CC2=NC(=O)/C(=C/c3coc4ccccc4c3=O)C(=N)N2O1 | 7.64% (inactive) |  |
| C=CCNc1cnn(-c2ccc(C)cc2)c(=O)c1Cl | 7.55% (inactive) |  |
| COC(=O)C1=C(Nc2ccc(OC)cc2)C=C(C)C(C(=O)OC)C1c1ccc(C)cc1 (centres undefined) |  | 16.4 µM (active) |
| Oc1ccc(Br)cc1C1C=C(c2ccc3c(c2)OCO3)NC(c2ccc(Cl)cc2)N1 (centres undefined) |  | 7.08 µM (active) |
| CCCCN(C=O)c1c(CC)nc2c(OCCC3CCCCC3)cccn12 |  | 16.4 µM (active) |
| CCOC(=O)C1CCN(S(=O)(=O)c2ccc3c(c2)N(C(C)=O)CCO3)CC1 | -14.8% (inactive) |  |
| COc1ccc(S(=O)(=O)NC(CC(=O)NCc2ccccc2OC)c2ccco2)cc1 (centres undefined) | -22.8% (inactive) |  |
| CSc1ncccc1C(=O)NCc1ccccc1Cl | 11.7% (inactive) |  |
| Cc1nn(C)c(Cl)c1CN1CCC(n2nccc2NC(=O)C2CCCC2)CC1 | -1.25% (inactive) |  |
| COc1ccc(Cl)cc1NC(=O)CSc1nc2ccccc2c2nc(-c3ccccc3)nn12 | -13.4% (inactive) |  |
| O=C(Cn1c(=O)n(Cc2ccccc2)c(=O)c2sc3ccccc3c21)Nc1ccccc1F | -24.1% (inactive) |  |
| O=C(CCn1ccc([N+](=O)[O-])n1)Nc1nccs1 | 1.03% (inactive) |  |
| CN(C)S(=O)(=O)c1ccc(Oc2ccc(S(=O)(=O)N(C)C)cc2)cc1 |  | 16.4 µM (active) |
| O=S(=O)(c1ccccc1)c1nc(-c2ccccc2F)oc1NCc1cccnc1 | -2.08% (inactive) |  |
| CSc1cccc(NC(=O)C2CCCN2S(=O)(=O)c2ccc3c(c2)CCC(=O)N3)c1 (centres undefined) | -21.6% (inactive) |  |

| SMILES | activity change, negative = growth inhibition | Potency |
| --- | --- | --- |
| Cc1onc(-c2ccccc2)c1C(=O)N1CCOCC1 | 2.28% (inactive) |  |
| O=c1c(-c2ccccc2)coc2c(CN3CCOCC3)c(O)ccc12 | -10.7% (inactive) |  |
| Cc1ccc(S(=O)(=O)N(Cc2ccc(Cl)cc2)c2ccccc2C(=O)NCc2cccnc2)cc1 |  | 18.4 µM (active) |
| Cc1[nH]nc(SCC(=O)NCC(C)C)c1[N+](=O)[O-] | 2.73% (inactive) |  |
| COc1cccc(N(CC(=O)Nc2cccc(F)c2)S(C)(=O)=O)c1 | -23.4% (inactive) |  |
| CCc1cc2c(N3CCN(c4nnc(CC)s4)CC3)ncnc2s1 |  | 10.3 µM (active) |
| C=CC[C@H](CC(=O)N(CCO)Cc1ccccc1)C(=O)N[C@@H](COC(=O)[C@@H](CC=C)Cc1ccc(F)cc1)Cc1ccccc1 |  | 23.1 µM (active) |
| CCc1ccc(CNCc2c(C(=O)O)n(Cc3ccc(F)cc3Cl)c3cc(OC)ccc23)cc1 |  | 11.6 µM (active) |
| CC(Oc1ccccc1[N+](=O)[O-])C(=O)N/N=C/c1ccoc1 (centres undefined) | -10.4% (inactive) |  |
| Cc1cccc(C)c1-n1c(C)cc(/C=C2\C(=O)NN(c3ccccc3)C2=O)c1C |  | inactive |
| COc1ccc(S(=O)(=O)N2CCOC2CNC(=O)C(=O)NCc2ccncc2)cc1OC (centres undefined) | 3.82% (inactive) |  |
| O=S1(=O)CCO[C@H]2Cc3ccccc3[C@H]2N1Cc1ccccc1 | -13.6% (inactive) |  |
| O=c1cc(CO)oc(CN2CCC(Cc3ccccc3)CC2)c1O | -6.74% (inactive) |  |
| Cc1cc(C(=O)OCC(=O)N2C(C)CCCC2C)c2ccccc2n1 (centres undefined) | 2.32% (inactive) |  |
| Nc1ncnc2c1ncn2[C@@H]1O[C@H](CNS(=O)(=O)c2ccc(-c3ccno3)s2)[C@@H](O)[C@H]1O | -29.6% (inactive) |  |
| COc1ccccc1NC(=O)C[n+]1ccccc1 | 18.6% (inactive) |  |
| CCOC(=O)c1ccc(NC(=O)c2cc(=O)[nH]c3ccccc23)cc1 | 0.272% (inactive) |  |
| NC(Cc1ccc(F)cc1)c1csc(Nc2nncc3ccccc23)n1 (centres undefined) |  | 4.11 µM (active) |
| Cc1ccc(NC(=O)CCNC(=O)c2ccc([N+](=O)[O-])cc2)cc1S(=O)(=O)N1CCOCC1 | -17.7% (inactive) |  |
| CCOC(=O)[C@H]1[C@H]2COc3ccc(Br)cc3[C@@H]2N2C(=O)CN(C)C(=O)[C@@]12C | -17.3% (inactive) |  |
| O=C(CSc1ccccc1F)NC1CCS(=O)(=O)C1 (centres undefined) | -0.0027% (inactive) |  |
| COc1ccccc1C(=O)COC(=O)COc1ccc(C#N)cc1 | 5.69% (inactive) |  |
| O=C(Nc1ccccc1Cl)N1CCC(CN2CCCC2)CC1 | -3.55% (inactive) |  |
| CC(C)(C)N1CC(c2nc3ccccc3n2Cc2ccc(F)cc2)CC1=O (centres undefined) | -19.6% (inactive) |  |
